Sampled rows, rich in hits. Any-hit rate of the full collection: about 21%.
Pf growth 96h: inhibits malaria parasite growth, 96 h | AID 504834 | P. falciparum luciferase reporter growth, 96 h | 320,000 tested, 6.9% active | Potency, µM (top dose mostly 28.7 µM), hits mostly inhibitors
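Two-generation exposure (96 h) targets delayed-death phenotype. Reporter parasites carrying integrated firefly luciferase, in red cells at 2% hematocrit and 0.05% parasitemia final, kept at 37 C, 5% CO2; luminescence loss indicates inhibition.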
Shiga inhibitor: blocks Shiga toxin action in Vero cells | Vero cells, Shiga toxin protein synthesis inhibition reporter | inhibition, % at 38.7 µM | 290,000 tested, 9.2% active | AID 2315; in the data active = inhibition mostly above about 28%, no sharp cut-off; inactive = mostly below about 43%
HCV inh: blocks hepatitis C virus | Huh7.5.1 HCVcc-Cre infection, luciferase reporter, 44 h | Potency, µM (titrated, usually from 41.8 µM), most hits filed as inhibitors | 340,000 tested, 3.4% active
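A cell-based infection assay in which seeded cells (1,000 per well) receive test compound after 4 h, are inoculated with HCVcc-Cre at approximately 0.5 moi, and are incubated 44 h before luminescence detection.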
AMA1-RON2 inh: inhibitors of Plasmodium falciparum AMA1-RON2 interaction; AlphaScreen AMA1-biotinylated RON2 peptide binding; Potency, µM (highest dose often 58.2 µM), most hits filed as inhibitors; 360,000 tested, 0.2% active; AID 720542; also: nearly all actives have a fitted effect of over 45% in size
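AMA1 (3D7) with his tag at 25 nM final met compounds first, then biotinylated RON2 peptide at 25 nM; detection used donor plus acceptor beads, 10 µg/mL apiece, read by AlphaScreen after 30 min at room temperature.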
Pf growth 48h: inhibits P. falciparum growth in the first generation, 48 h | P. falciparum luciferase growth in erythrocytes, 48 h | Potency, µM (highest dose often 28.7 µM), actives largely listed as inhibitors | 310,000 tested, 5.9% active
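Luciferase-expressing P. falciparum in infected erythrocytes (2% hematocrit, 0.1% parasitemia final) in RPMI 1640/0.5% Albumax were exposed to compound for 48 hours at 37 C, 5% CO2; growth read as luminescence.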
Cycloheximide cs: counter-screen for Shiga toxin inhibitors: cycloheximide protein synthesis inhibition | cell reporter, cycloheximide protein synthesis inhibition counterscreen | max response, % | 300,000 tested, 12% active | AID 2314; in the data active = max response mostly above about 13%, no sharp cut-off; inactive = mostly below about 14%; also: read at 38.3 µM for the half of the compounds with a filed dose
Large screens that a line does not name were inactive. Unless noted, calls follow the shape of the dose curve; as a rule, active = well fitted curve in the direction sought with a large enough effect; inconclusive = small, poorly fitted or top-dose-only effect, or another doubt; inactive = no such curve, though single readings can be large; an effect the other way counts as inactive or inconclusive.

CCOC(=O)C1CCN(C(=O)C2CCCN(S(=O)(=O)c3ccc(OCC)c(Cl)c3)C2)CC1 (centres undefined)	none (no result: Shiga inhibitor, Cycloheximide cs)
O=C(CP(=O)(c1ccccc1)c1ccccc1)Nc1nc2ccccc2s1	Pf growth 96h inconclusive
O=C1C(=O)N(CCN2CCOCC2)C(c2ccccc2F)/C1=C(\O)c1ccc(S(=O)(=O)N2CCOCC2)cc1 (centres undefined)	none
COc1ccc(-c2nc3c(c(=O)n(C)c(=O)n3C)n2CC2CC(c3ccccc3)=NO2)cc1OC (centres undefined)	HCV inh 5.62µM (no result: Pf growth 96h, Shiga inhibitor, Pf growth 48h, Cycloheximide cs)
COC(=O)CCC(=O)NNC(=O)C1CC1(c1ccccc1)c1ccccc1 (centres undefined)	Pf growth 96h 10.4µM
Cc1ccc2ccccc2c1C(O)c1ncc(-c2ccccc2Cl)[nH]1 (centres undefined)	none (no result: Pf growth 96h, Shiga inhibitor, HCV inh, Pf growth 48h, Cycloheximide cs)
Cc1cccc([C@@H]2[C@@H]3C(=O)N(Cc4ccccc4)C(=O)[C@@H]3[C@]3(C)C(=O)N(c4cccc(F)c4)C(=O)N23)c1	Pf growth 96h inconclusive, Pf growth 48h 10µM (no result: Shiga inhibitor, Cycloheximide cs)
Cc1ccnc(SCC(=O)c2ccc(Br)cc2)c1C#N	Shiga inhibitor 96, Cycloheximide cs 84
CCC(=NCc1ccc(F)cc1)c1c(O)n(C)c(=O)n(C)c1=O	HCV inh 10µM
O=C(N/N=C/c1ccccn1)c1cc([N+](=O)[O-])cc([N+](=O)[O-])c1	Pf growth 48h inconclusive
O=C(CN(C(=O)CNC(=O)c1ccco1)c1ccc2c(c1)OCO2)NC1CCCCC1	none
CN(Cc1cn(C)nc1-c1ccccc1F)CC1CCCCO1 (centres undefined)	Pf growth 96h inconclusive
Nc1ccc(-c2nc3cc(N)ccc3o2)cc1	Shiga inhibitor 38, Cycloheximide cs 38
CCCCc1c(Cc2cccc(F)c2)ncn1CCc1ccccc1OC	none (no result: Pf growth 96h, Shiga inhibitor, HCV inh, Pf growth 48h, Cycloheximide cs)
N/C(=N\OC(=O)CCC1CCCC1)c1ccccn1	Shiga inhibitor 65, Cycloheximide cs 52
COc1ccc(N2C(C(C)=O)=NN(c3ccccc3)C2c2cccs2)cc1 (centres undefined)	Pf growth 96h 12µM (no result: HCV inh, AMA1-RON2 inh, Pf growth 48h)
CN1C(=O)C2(N=c3ccccc3=N2)c2ccccc21	HCV inh 11µM
Cc1ccc(N(Cc2ccccc2)C(=O)c2cccc(S(=O)(=O)N3CCN(C)CC3)c2)cc1	Pf growth 96h inconclusive, Pf growth 48h inconclusive (no result: Shiga inhibitor, Cycloheximide cs)
O=C(Cn1cc(Cl)ccc1=O)c1ccc(Cl)cc1	Cycloheximide cs 16
CCc1cc(=S)n2c([nH]c3ccccc32)c1C#N	Shiga inhibitor 52
Cc1cc(=O)oc2c(C(=O)/C=C\c3cccs3)c(O)ccc12	Pf growth 96h 13µM
OC1(c2ccc(Br)cc2)CCN(Cc2cccc(Br)c2)CC1	Pf growth 96h 4.65µM, Pf growth 48h inconclusive
COc1ccccc1N1CCN(C2CCCN(C(=O)c3snnc3C)C2)CC1 (centres undefined)	Pf growth 96h 13µM
COC(C[C@@H](O)CC(=O)COCc1ccccc1)OC	HCV inh 2.8µM
CC(=O)N1c2ccccc2N=C(c2ccc3c(c2)OCO3)C1C(=O)NCc1ccccc1 (centres undefined)	none (no result: Pf growth 96h, Shiga inhibitor, HCV inh, Pf growth 48h, Cycloheximide cs)
CN(C1CCCCC1)S(=O)(=O)c1cccc(C(=O)Nc2ccccn2)c1	Pf growth 96h inconclusive, HCV inh inconclusive, Pf growth 48h inconclusive (no result: Shiga inhibitor, Cycloheximide cs)
O=C(NCc1ccccc1)/C(=C\c1ccc(F)cc1)NC(=O)c1ccco1	none (no result: Pf growth 96h, Shiga inhibitor, HCV inh, Pf growth 48h, Cycloheximide cs)
Cc1c(Cl)cccc1NC(=S)N1CCC(N(C)CC2CCCO2)CC1 (centres undefined)	Pf growth 96h 6.6µM
C=CCn1c(Cc2c[nH]c3ccccc23)n[nH]c1=S	Pf growth 48h 13.1µM, Cycloheximide cs 12.3
Cc1ccc(C(=O)CCC(=O)OCC(=O)NNC(=O)c2ccccc2Cl)cc1	none (no result: Shiga inhibitor, Cycloheximide cs)
CCOC(CNC(=O)Cn1nc(C)c2ccccc21)OCC	Pf growth 96h inconclusive
COc1ccc(NC(=O)C/C(C)=N/NC(=O)C(=O)NC2CCCCC2)c(OC)c1	Pf growth 96h inconclusive
CC1(OC(=O)C2CCCC2)C(=O)C=C2C=C(c3ccsc3)N(CCc3c[nH]c4ccccc34)C=C2C1=O (centres undefined)	Pf growth 96h 13µM, Pf growth 48h 9.3µM
CCN1CCN(Cc2ccc(NC(=O)c3ccc(C)c(NC(=O)c4ccnnc4)c3)cc2C(F)(F)F)CC1	Pf growth 96h inconclusive
COc1ccccc1C(=O)N/N=C(\C)c1ccc(NC(=O)Cc2ccccc2)cc1	Pf growth 48h inconclusive
